# From PubChem
# CYP2C19 act – human CYP2C19 activators, primary screen, biochemical, luminescence | AID 1025, 2008 | recombinant CYP2C19, luciferin-H EGE luminescence; active compounds read high; 0 = fully inhibited enzyme, 1 = untreated enzyme | Cytochrome P450 2C19 (Homo sapiens), P33261 | activation factor at 5 µM | 96,000 tested, under 10 active;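 active = activation factor of at least 2 at 5 µM in the primary screen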
# PTK2B oligo ant – antagonists of Pyk2 self-association, primary screen, Q293 cells, FERM NanoBiT luminescence, HTS; Protein-tyrosine kinase 2-beta (Homo sapiens), Q14289; z-score (the deposit names both 25 µM and 10 µM); 0.83% of 99,000 active; active compounds read low;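 active = Z-score of -3 or lower, scaled per plate to the spread of control and sample wells; inactive = z-score above -3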;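 also: negative z-score means lost luminescence so less FERM oligomerization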
# CYP2C19 inhib – blockers of cytochrome P450 2C19 activity – biochemical, luminescence, ADME assay, primary screen | CYP2C19 Supersomes, luciferin-H EGE luminescence, 30 min | P33261 | inhibition, % at 5 µM | AID 778, 2007 | 21% of 96,000 active;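 active = CYP2C19 inhibition above a set limit at 5 µM in the primary screen, cut at about 50% in these data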
# CYP2C9 act – human CYP2C9 activators, primary screen, biochemical, luminescence; 1.4% of 96,000 active; activation factor at 5 µM; AID 1024, 2008; recombinant CYP2C9, luciferin-H conversion; active compounds read high; factor 1 = untreated enzyme, 0 = blocked;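 active = activation factor of 2 or more for CYP2C9 at a 5 µM dose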
# Cav32 inh – Cav3.2 calcium influx blockers – cell-based, Fluo-4 calcium fluorescence, FDSS, MLSMR library, primary screen. 4% of 100,000 active. B-score at 10 µM. Voltage-dependent T-type calcium channel subunit alpha-1H (Homo sapiens), O95180. AID 449739, 2010. Cav3.2-expressing cells; active compounds read low;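 active = single-dose well whose peak fluorescence ratio is a statistical outlier from its plate by either plate-standardised score or position-corrected B-score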
# CYP2C9 inhib – blockers of cytochrome P450 2C9 activity – biochemical, luminescence, ADME assay, primary screen. CYP2C9 Supersomes, luciferin-H conversion. inhibition, % at 5 µM. 20% of 96,000 active. P11712;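 active = blocking of liver enzyme CYP2C9 beyond about 50% at 5 µM, limit read from the data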
# Hits are given with their value; - = inactive; . = not tested or not shown. Only some compounds are listed: those with a hit (about 27% of all), similar ones and a draw of the others.
SMILES,CYP2C19 act,PTK2B oligo ant,CYP2C19 inhib,CYP2C9 act,Cav32 inh,CYP2C9 inhib
O=C(O)c1ccccc1C(=O)OCc1ccccc1,-,-,-,-,-,-
COc1ccc(C(=O)NC2CC(C)(C)Cc3occc32)cc1 (configuration not stated),.,-,.,.,.,.
CCOC(=O)C1=C(CC)Nc2ccccc2N=C1NC(=O)c1ccc(S(=O)(=O)N(C)C)cc1,-,-,92.0,-,-,92.6
CN=c1scc(C)n1/N=C/c1ccc(O)cc1,-,-,-,-,-,-
COc1ccc(S(=O)(=O)N2CCC[C@H]2C(=O)NC2=NCCS2)cc1,-,-,-,-,-,-
COc1cc(OC)c2c(O)c3c(c(-c4c5c(c(O)c6c(OC)cc(OC)cc46)CO[C@@H](C)[C@H]5O)c2c1)[C@H](O)[C@H](C)OC3,.,.,.,.,-,.
N/C(=N\c1nc(CSc2ccc(Cl)cc2)cc(=O)[nH]1)Nc1cccc2ccccc12,-,-,-,-,.,-
Cc1[nH]c2ccccc2c1NC(=O)CN1CCN(c2cccc(C(F)(F)F)c2)CC1,-,-,-,-,-8.2,-
NC(=O)c1ccccc1NS(=O)(=O)Cc1ccc(Cl)cc1,-,-,66,-,-,-
Cc1cc(NS(=O)(=O)Cc2ccccc2)no1,-,-,-,-,-,-
Cc1ccc(OCCNC(=O)C2CC(=O)N(c3ccc(C)cc3)C2)cc1 (configuration not stated),-,-,-,-,-,-
COC(=O)C(Cc1ccc(OC(=O)c2ccccc2C)cc1)N1Cc2ccccc2C1=O (configuration not stated),-,-,-,-,-,-
CCC(=O)OC1(C#CCOc2ccc(OC)cc2)CCN(C)CC1,-,-,66,-,-,-
COc1ccc(S(=O)(=O)n2oc(=O)cc2-c2ccccc2)cc1,-,-,-,-,-,-
COC(=O)c1ccc(NC(=S)N2CCN(Cc3ccccc3)CC2)cc1,-,-,-,-,-,-
CCOC(=O)c1cc2c(ccn2C)n1CC(=O)N1CCC(Cc2ccccc2)CC1,-,-,-,-,-,-
Cc1ccc(NC(=O)C(C)c2ccc(-c3ccccc3)c(F)c2)cc1 (configuration not stated),-,-,-,-,-,96
O=C(Nc1nc2ccc(S(=O)(=O)N3CCCC3)cc2s1)C1CCCCC1,-,-,-,-,.,64
N#CC1(Cc2ccccc2Cl)c2ccccc2C=CN1C(=O)c1ccccc1 (configuration not stated),-,-,91,-,.,84
CC(=O)c1ccc(NC(=O)c2cc(CC(C)C)on2)cc1,-,.,-,-,-,-
O=C(CSc1n[nH]c(-c2ccccc2)n1)Nc1ccc(Br)cn1,.,-,.,.,-,.
Cc1nnc(SCCc2ccccc2)[nH]c1=O,-,-,-,-,-,55.8
CCCc1nc(SCc2ccccn2)c2c(=O)n(C)c(=O)n(C)c2n1,-,.,-,-,-,71
CC(C)C(CO)NC(=O)CC(=O)NC(CO)C(C)C (configuration not stated),-,-,-,-,-,-
COc1cc(-c2cc(N)n(S(=O)(=O)c3ccc(F)cc3)n2)cc(OC)c1OC,-,.,79,-,-,82
SMILES,CYP2C19 act,PTK2B oligo ant,CYP2C19 inhib,CYP2C9 act,Cav32 inh,CYP2C9 inhib
CN1CCN(CC(=O)N(C)c2nc(-c3ccccc3)cs2)CC1,-,-,-,-,-,-
Cc1nn(C(=O)c2cccnc2)c(C)c1Sc1ccc(Br)cc1,-,-,70,-,-,-
Cc1ccc(C)n1-c1nc(=S)[nH][nH]1,-,-,76.1,-,-,87.7
CC(NC(=O)CCC(=O)NC(C)C1COc2ccccc2O1)C1COc2ccccc2O1 (configuration not stated),-,-,-,-,-8.8,-
O=C1COC(c2ccccc2)C2CCCCN12 (configuration not stated),.,-,.,.,.,.
COc1ccc(NC(=S)NCc2ccco2)cc1,-,-,-,-,.,-
COc1cc(CSc2nnnn2-c2ccc(C)cc2)cc(OC)c1OC,-,-,-,-,-,64
C/C=C/c1ccc(Oc2nnnn2-c2ccc(C(N)=O)cc2)c(OC)c1,-,-,-,-,-,-
CCOc1ccccc1NC(=O)C1CCCN(S(=O)(=O)c2cccc3cccnc23)C1 (configuration not stated),-,.,-,-,-,-
Cc1cc(C(=O)N(C)Cc2ccc(Br)cc2)no1,-,-,92,-,-,-
O=C(Nc1nc2ccc(S(=O)(=O)N3CCCCC3)cc2s1)C1CCCO1 (configuration not stated),-,-,-,-,-,77
CCOc1ccc(OCC)c(NS(=O)(=O)c2ccc3c(c2)CCN3C(=O)C2CCC2)c1,-,-,-,-,-,79.3
Cc1ccc(S(=O)(=O)c2nc(-c3ccco3)oc2SCC(=O)NCC2CCCO2)cc1 (configuration not stated),-,-,-,-,-,-
COc1ccc(CNC(=O)Cn2c(=O)oc3ccccc32)cc1OC,-,-,-,-,-,-
Cc1cccc(CCNS(=O)(=O)c2cnc[nH]2)c1,-,-,60.6,-,-,92.0
O=S(=O)(c1ccc(N2CCCC2c2nc3ccccc3s2)nc1)N1CCOCC1 (configuration not stated),-,-,88.6,-,-,86.4
C[N+]12CCCCC1C(COC(=O)c1ccc3c(c1)OCO3)CCC2 (configuration not stated),-,-,-,-,.,-
Cc1ccc2c(c1)cc(CN(Cc1ccc3c(c1)OCO3)S(=O)(=O)c1ccccc1)c1nnnn12,-,-,80,-,-,69
CCOC(=O)CN1C(=O)N[C@@H](c2cccc(F)c2)C(C(=O)OC)=C1C,.,.,.,.,-,.
Cc1ccc(NC(=O)Cn2nc(C(F)(F)F)c3c2CCC3)cc1,-,-,50,-,-,-
Cn1c(CNc2ccccc2)cc(=O)n(C)c1=O,-,-,-,-,-,-
Cc1cc(NC(=O)CSc2ccc3c(c2)OCCO3)no1,-,-,56.8,-,-,-
COc1ccc(CN(Cc2cccnc2)S(=O)(=O)c2ccc(-n3cnnn3)c(C)c2)cc1OC,-,-,80.5,-,-,94.4
